In the library only some 19% were active in any assay of this set; here they are far more common.
HT1080NT lethal: kills 2HG-producing HT-1080-NT fibrosarcoma cells; 1.6% of 360,000 active; HT-1080-NT fibrosarcoma viability, CellTiter-Glo ATP luminescence, 48 h; Potency, µM (highest dose often 46.1 µM), most hits filed as cytotoxic; AID 686970;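 also: NT is the 2HG producing partner of a matched IDH1 knockdown line; nearly all actives have a fitted effect of over 55% in size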
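Luminescent CellTiter-Glo readout after 48 hours of compound exposure at 37 degrees C defined viability of HT-1080-NT cells. Activity was normalized to DMSO wells and cell-free media wells; concentration-response curves were fitted and assigned curve classes.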
DT40 TDP1 CPT: DT40-hTDP1 cell growth loss with CPT | chicken DT40 Tdp1-/-;hTDP1 cells + 20 nM CPT, ATP luminescence, 48 h | Potency, µM (top dose mostly 46.2 µM), hits mostly inhibitors | 12% of 420,000 active | AID 686979; also: nearly all actives have a fitted effect of over 55% in size
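Cell growth measured by CellTiter-Glo luminescence after a minimum 48 h, 37 C compound exposure with 20 nM CPT in Tdp1-knockout DT40 cells stably expressing hTDP1, seeded 400/well; qHTS titration format.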
KB-3-1 tox: KB-3-1 parental cell cytotoxicity; KB-3-1 viability, CellTiter-Glo ATP luminescence, 72 h; Potency, µM (highest dose often 46.1 µM), hits mostly cytotoxic; 1.4% of 400,000 active; AID 1347075; also: nearly all actives have a fitted effect of over 60% in size
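Screening of KB-3-1 cells (DMEM, 10% FBS, phenol-red free) ran from lowest to highest compound concentration; after 72 h at 37 °C viability was read luminescently and curves fitted.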
DT40 TDP1 no CPT: qHTS for Inhibitors of human tyrosyl-DNA phosphodiesterase 1 (TDP1): qHTS in cells in absence of CPT; DT40 Tdp1-/- hTDP1 cells, no CPT, ATP luminescence, 48 h; Potency, µM (top dose mostly 46.2 µM), hits mostly inhibitors; 15% of 420,000 active; AID 686978, 2013; also: nearly all actives have a fitted effect of over 55% in size
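Luminescent ATP content (CellTiter-Glo) served as the growth readout. Knockout chicken DT40 cells expressing human TDP1 were exposed to compounds without camptothecin for a minimum 48 hr at 37 °C.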
HT1080 IDH1KD tx: HT-1080 IDH1 knockdown cell toxicity (counter line). 2% of 360,000 active. Potency, µM (top dose mostly 46.1 µM), most hits filed as cytotoxic. HT-1080 IDH1 knockdown viability, ATP luminescence, 48 h
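CellTiter-Glo luminescence after 48 h compound exposure at 37 degrees C of IDH1-knockdown HT-1080 cells in 5% FBS RPMI. %Activity scaled between DMSO wells and cell-free media wells, with curves fitted and assigned curve classes.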
KB-V1 cytotox: kills drug-selected multidrug resistant KB-V1 cells; KB-V1 MDR cells viability, CellTiter-Glo, 72 h; Potency, µM (top dose mostly 46.1 µM), most hits filed as cytotoxic; 3.4% of 400,000 active; AID 1347076; also: nearly all actives have a fitted effect of over 60% in size
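Cytotoxicity via CellTiter-Glo luminescence after 72 h compound exposure at 37 degrees C. Cells: drug-selected KB-V1 line, DMEM phenol-red free plus 10% FBS. Compounds tested at multiple concentrations; normalized data fitted to concentration-effect curves.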
A number is an active result; - = inactive; ? = inconclusive; . = no result given; [ ] = another dose, or the depositor's remark. Calls follow the shape of the dose curve; as a rule, active = well fitted curve in the direction sought with a large enough effect; inconclusive = small, poorly fitted or top-dose-only effect, or another doubt; inactive = no such curve, though single readings can be large; an effect the other way counts as inactive or inconclusive.

SMILES | HT1080NT lethal | DT40 TDP1 CPT | KB-3-1 tox | DT40 TDP1 no CPT | HT1080 IDH1KD tx | KB-V1 cytotox
CCC1NC(=O)c2cc3ccccc3cc2-n2c1nc1cc(F)ccc1c2=O (centres undefined) | - | - | - | ? | - | ?
COc1ccc2oc(C(=O)N3CCN(S(=O)(=O)c4cccc([N+](=O)[O-])c4)CC3)c(C)c2c1 | - | 16µM | - | 15µM | - | -
COc1ccc(OC)c(CNC(=O)CN(c2ccc(C)cc2)S(=O)(=O)N(C)C)c1 | . | - | - | - | . | -
CCOC(=O)N1CCN(C(=O)C[C@@H]2C[C@@]3(C(=O)OCC)CCCC=C3N(Cc3ccc(Cl)cc3Cl)C2=O)CC1 | - | 21µM | - | 23µM | - | ?
Cc1cc(C)c(S(=O)(=O)NCC(c2ccco2)N2CCN(c3ccccc3)CC2)c(C)c1 (centres undefined) | . | 23µM | . | 26µM | . | .
CN(C)c1ccc(/C=C/c2cc(/C=C/c3ccc(N(C)C)cc3)c3ccccc3n2)cc1 | . | ? | - | 11µM | . | -
O=c1cc(CSc2nnc(COc3cccc4ccccc34)o2)c2ccccc2[nH]1 | - | ? | - | ? | - | -
CC(C)c1ccc(CNC(=O)C2CCCN2S(=O)(=O)c2ccccc2)cc1 (centres undefined) | - | ? | - | 11.6µM | - | -
Cc1ccc2c(=O)[nH]c(Nc3nc(C)cc(-c4ccccc4)n3)nc2c1 | - | 10.3µM | - | 11.6µM | - | -
CC1(C(=O)NS(=O)(=O)Cc2ccccc2)CCN1C(=O)C1(c2ccc(Cl)cc2)CC1 (centres undefined) | - | - | - | - | - | -
CCCn1c(SCC(=O)NC2CCCCC2)nnc1-c1ccncc1 | - | 29µM | - | - | - | -
CCCCc1ccc(NC(=O)CSCc2cc(=O)[nH][nH]2)cc1 | - | - | - | - | - | ?
O=C(CSc1nc(=O)[nH]c2c1CCCC2)Nc1ccc(F)cc1F | - | - | - | - | - | -
Cc1ccc(NC(=O)CN(C)C(=O)Cc2ccc(Cl)c(Cl)c2)cc1 | - | 29µM | - | ? | ? | -
CCOc1ccc(OCc2ccc(C(=O)N3CCCC3)o2)cc1 | - | ? | - | ? | - | ?
O=c1[nH]c(Cc2cccs2)nc2scc(-c3ccc(Cl)cc3)c12 | - | 13µM | - | - | - | -
O=C1C(c2ccc(C(F)(F)F)cc2)=C(Nc2ccc(Cl)cc2)c2ccccc21 | . | 16µM | - | 12µM | . | -
Nc1nc(SCc2ccc(Cl)cc2Cl)c2ncn(C3OC(CO)C(O)C3O)c2n1 (centres undefined) | - | - | ? | - | - | -
O=C(NCC(c1cccnc1)N1CCc2ccccc21)c1ccccc1Br (centres undefined) | . | ? | - | ? | . | -
COCCSc1nnc(NC(=O)Cc2cccs2)s1 | - | - | - | ? | - | -
COc1ccc(NC(=O)CC2CC3CCC2C3)cc1S(=O)(=O)N1CCOCC1 (centres undefined) | - | - | - | - | - | 13µM
CC(C(=O)Nc1ccc(OC(F)(F)F)cc1)N1Cc2ccccc2C1=O (centres undefined) | . | - | - | - | . | -
Cc1ccc(C(=O)OCC(=O)N2CCC(c3ccccc3)=N2)cc1 | - | ? | - | ? | - | -
O=C(Nc1cccc(Cl)c1)N1Cc2ccccc2Oc2ncccc21 | . | - | . | ? | . | .
